# About 2,100 (0.66%) of roughly 320,000 compounds were called active. About 53% were inconclusive and are not listed. Calls come from the whole dose curve; as a rule, active = well fitted inhibition curve with a large enough effect in the signal ratio, with a control signal flat (not every such curve was filed as active); inconclusive = small, poorly fitted or top-dose-only effect, or effect the other way, or a change in a side signal; inactive = flat fitted curve, though single readings scatter; the % refers to the signal ratio. The sample as a whole holds a higher share of actives than the screen did.
# Assay: qHTS Assay for Lipid Storage Modulators in Drosophila S3 Cells;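 for cell number change: cells counted by Cell Tracker Red CMTPX staining in the red channel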
# Details: BODIPY lipid droplet fluorescence, 18-24 h, cells fed with added oleic acid; cell number change: measured here: cell count max response; series mostly up to 46.1 µM
# How it was run: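 Drosophila S3 cells got compounds at several concentrations plus oleic acid (400 uM solution). Laser-scanning cytometry with 488 nm excitation read lipid droplets at 500-530 nm and cells at 575-640 nm. Percent activity was relative to 20 uM Triacsin C.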
# Potency is the fitted concentration of half-maximal effect.
SMILES,Potency,cell number change
CCN1CCN(c2ccc([N+](=O)[O-])c(Sc3nc4ccccc4[nH]3)c2)CC1,inactive,-7.24%
COc1ccc(S(=O)(=O)c2c(O)c3ccc(C(=O)Nc4ccc(F)cc4)cc3[nH]c2=O)cc1,inactive,-7.08%
COc1cccc(-c2cc(C(=O)N3CCN(Cc4ccc5c(c4)OCO5)CC3)on2)c1,inactive,17%
C=CCN(Cc1cn(C)nc1-c1cccc(Cl)c1)C1CCS(=O)(=O)C1 (centres undefined),inactive,-4.76%
COc1ccc(C(C)(C)C)cc1NC(=O)c1cc(S(=O)(=O)N(C)C)ccc1N1CCCC1,18.4 µM (active),-23.6%
CC(=O)Nc1ccc(S(=O)(=O)NC(CC(=O)NC2CCCCC2C)C(C)C)cc1 (centres undefined),inactive,–
Cc1cc(S(=O)(=O)NCc2ccccc2)ccc1OCC(=O)NCc1ccccn1,5.17 µM (active),6.72%
COc1ccc(NC(=O)Nc2nnc(-c3ccco3)s2)cc1,inactive,3.5%
COCCOC(=O)c1c(NC(=O)CNc2ccc(C)c(F)c2)sc(C(N)=O)c1C,inactive,3.82%
Cc1cccc(C)c1NC(=S)N(Cc1ccco1)C1CCN(C(C)C)CC1,inactive,1.59%
Cc1ccc(S(=O)(=O)N2CCC(C(=O)Nc3nnc(C4CCCC4)s3)CC2)cc1,inactive,5.99%
O=C(COc1ccc2c(c1)CCC2)N1CCN(c2cccc(C(F)(F)F)c2)CC1,inactive,20.7%
C/C(=N\NC(=O)CCc1ccc(S(=O)(=O)N2CCOCC2)cc1)c1ccccc1Cl,inactive,15.6%
COC(=O)c1c(NC(=O)CSc2nnc(C)c(=O)[nH]2)sc(C)c1C,inactive,-15.8%
CC(=O)NCCC(=O)Nc1nc(-c2cccs2)c(-c2cccs2)s1,inactive,13.4%
O=C(c1cccc(COc2cccc3ccccc23)c1)N1CCCC1,inactive,-5.05%
CN1CCN(C2=NC(=O)/C(=C/c3ccccc3OS(=O)(=O)c3ccccc3)S2)CC1,inactive,6.94%
CC(C)Oc1ccc(CNC(=O)C2CCCN(S(=O)(=O)N3CCOCC3)C2)cc1 (centres undefined),inactive,24.2%
CCOC(=O)/C(C#N)=C/N1CCOCC1,inactive,-2.81%
O=C(COC(=O)c1cccs1)Nc1ccccc1Cl,16.4 µM (active),2.94%
CNS(=O)(=O)c1ccc(NC(=O)c2cncc(Br)c2)cc1,inactive,–
O=C(NCc1nnc(SCC(=O)N2CCc3ccccc32)o1)c1cccs1,inactive,-1.06%
O=C1C2CC=C(Cl)CC2C(=O)N1CCC[n+]1cccc2ccccc21 (centres undefined),inactive,-1.42%

SMILES,Potency,cell number change
CC1(C)CC2CC(C)(CN2C(=O)c2cc(-c3ccc(O)cc3)on2)C1 (centres undefined),0.92 µM (active),16.1%
Cc1cc(NC2CCCC2)n2nc(C)c(-c3ccccc3)c2n1,inactive,-2.08%
CC1CN(S(=O)(=O)c2cccc(-c3cn4cccnc4n3)c2)CC(C)O1 (centres undefined),inactive,-27.2%
O=C(CCc1nnc2n(Cc3ccc(F)cc3)c(=O)c3ccccc3n12)N1CCN(c2ccccn2)CC1,13 µM (active),-18.8%
O=C(Cn1nnc2ccccc21)c1ccc([N+](=O)[O-])cc1,inactive,9.12%
COC(=O)[C@H](CC(C)C)NC(=O)NC1CCCCC1C (some centres undefined),25.9 µM (active),-4.34%
Clc1ccc(NNc2ccnc3cc(Cl)ccc23)cc1,inactive,9.5%
CS(=O)(=O)c1ccccc1C(=O)Nc1cccc(-c2nc3ccccc3o2)c1,13 µM (active),-20.6%
Cc1ccsc1/C=C/c1n[nH]c(=O)c(C#N)c1C,inactive,22.2%
CCc1ccc(-c2cc(C)no2)cc1S(=O)(=O)NCc1ccccc1OC,inactive,2.29%
CCC1CN(C(=O)N2CCC(C(=O)NCCc3ccc(OC)c(OC)c3)CC2)c2ccccc2O1 (centres undefined),inactive,5.9%
CCOC(=O)c1ccccc1NC(=O)C1CCCO1 (centres undefined),inactive,2.7%
CC1Cc2cc(/C(O)=C3/C(=O)C(=O)N(CC4CCCO4)C3c3ccco3)ccc2O1 (centres undefined),inactive,9.06%
CCCN1Cc2cccc(C(=O)NCCCOC(C)C)c2C1=O,inactive,2.03%
CCC(CC)NC(=O)C1CC(=O)N(CCc2ccc(F)cc2)C1 (centres undefined),inactive,–
Cn1c(CNC(=O)c2ccc3c(c2)OCO3)nnc1SCC(=O)Nc1ccccc1F,inactive,3.42%
COc1ccccc1CNc1ncc(-c2ccc(F)cc2)n1C,inactive,-1.58%
COc1ccc(-c2csc(NC(=O)CN3C(=O)NC4(CCCC4)C3=O)n2)c(OC)c1,6.51 µM (active),–
CCc1c(C)sc(NC(=O)Cc2ccccc2OC)c1C(=O)N1CCOCC1,inactive,-8.21%
Cc1ccc[n+](CC(=O)c2ccc(Cl)cc2)c1,inactive,2.36%
O=C(COC(=O)CSc1cc(Cl)ccc1Cl)Nc1ncc(C(F)(F)F)cc1Cl,inactive,1.5%
CCC(CC)NC(=O)Nc1cccc(C)c1C,inactive,-9.81%
COCCNc1nc(CSc2ccccc2)nc2sc(C)c(C)c12,inactive,2.1%

SMILES,Potency,cell number change
Cc1nn(C)cc1C(C(=O)NC1CCCCC1)N(CCc1ccccc1)C(=O)c1cnccn1 (centres undefined),inactive,19.3%
O=C(NCCCn1ccnc1)C(=O)NCC1OCCN1S(=O)(=O)c1ccc(Br)cc1 (centres undefined),inactive,-6.41%
O=c1ccn(Cc2ccccc2)c2ccccc12,inactive,-20.5%
Cc1ccc(Nc2nc(N)nc(CN3CCN(C)CC3)n2)cc1C,inactive,7.98%
CC1CCCC(C)N1C(=O)Cn1cc(/C=C2/C(=O)Nc3ccccc32)c2ccccc21 (centres undefined),23.1 µM (active),-83.5%
Cc1cc(=O)oc2cc(OCC(=O)NCCCN3CCCC3=O)c(Cl)cc12,inactive,-17.4%
CCOc1ccc(S(=O)(=O)Oc2ccc3ccccc3c2)cc1,inactive,-10%
COc1ccc(OC)c(NC(=O)c2cc(-c3c(C)cc(C)cc3O)n[nH]2)c1,0.206 µM (active),13.7%
Cc1cc2c(cc1S(=O)(=O)N(C)c1ccccc1)NC(=O)CO2,inactive,-11.6%
O=[N+]([O-])c1ccc(S(=O)(=O)CC2CSc3nc4ccccc4n32)cc1 (centres undefined),32.6 µM (active),-0.884%
COc1ccccc1C(=O)Nc1nnc(SCC(=O)NCc2ccco2)s1,20.6 µM (active),-7.8%
CCOC(=O)C1(Cc2cccc(Cl)c2)CCCN(C(=O)c2cc(CC)on2)C1 (centres undefined),2.31 µM (active),-22.9%
CN(C(=O)c1ccc(NC(=O)c2ccco2)cc1)c1ccccc1,8.2 µM (active),5.45%
Cc1ccc(C(C)C)c(OCC(=O)Nn2c(C)nc3ccccc3c2=O)c1,inactive,–
COc1ccc(S(=O)(=O)N(C)c2ccc(C(=O)N3CCOCC3)cc2)cc1OC,inactive,–
O=C(Cc1ccc([N+](=O)[O-])cc1)N1CCN(c2ccc([N+](=O)[O-])cc2)CC1,inactive,2.07%
O=C1Nc2ccccc2N(O)N1c1cc(-c2cccc(Cl)c2)no1,inactive,–
COc1ccc(N2CCn3c2nc2c3c(=O)n(CCN3CCOCC3)c(=O)n2C)cc1,inactive,-1.98%
Cc1ccc(C(=O)NC(Cc2c[nH]c3ccccc23)C(=O)O)cc1 (centres undefined),16.4 µM (active),8.72%
CCCOC(=O)c1ccc(NC(=O)C2C3CCC(C3)C2C(=O)O)cc1 (centres undefined),inactive,2.97%
CCOc1ccccc1NCc1cc(=O)oc2cc(C)ccc12,inactive,-3.97%
O=C(c1cc(C2CC2)nn1-c1ccccc1)N1CCN(S(=O)(=O)c2ccccc2)CC1,16.4 µM (active),-11.8%
COc1ccc(-c2nc(CN3CCC(C(=O)NCC4CCCO4)CC3)c(C)o2)cc1OC (centres undefined),inactive,–

SMILES,Potency,cell number change
CCc1nnc(NC(=O)CSc2nc3ccccc3o2)s1,inactive,–
CN(C)C(=O)c1c2c(nc3ccccc13)CCCC2,inactive,1.75%
O=C1c2ccccc2NC(c2cccc([N+](=O)[O-])c2)N1CCc1ccccc1 (centres undefined),5.8 µM (active),8.73%
O=C(CN(Cc1ccc(F)cc1)C(=O)c1csnn1)NC1CCCC1,inactive,10.5%
CCCCOC(=O)c1ccc(NC(=O)C(CCS(C)(=O)=O)NC(C)=O)cc1 (centres undefined),inactive,13%
Cc1ccc(C2(c3noc(CN4C[C@@H](C)O[C@@H](C)C4)n3)CCCC2)cc1,inactive,-4.24%
CC(C)(C)Nc1c(-c2ccc(O)cc2)nc2ccc(Cl)cn12,inactive,20.8%
COc1ccccc1NC(=O)c1ccc2nsnc2c1,3.66 µM (active),21.1%
Cc1cc(C)nc(/N=C(\NC(=O)C(C)(C)C)Nc2ccccc2)n1,inactive,7.69%
O=C1/C(=C/c2cccs2)Cc2ccccc21,inactive,20.5%
Cc1ccc(C(=O)c2nc(C(=O)NCCO)nc3ccccc23)cc1,inactive,10.6%
Cc1ccc(NC(=O)c2ccccc2OCc2c(C)noc2C)cc1S(=O)(=O)N(C)C,inactive,-11.7%
COc1ccc(C(C)=O)cc1COC(=O)c1cccnc1Cl,inactive,20.9%
CN1/C(=C/C=C(/C#N)C(N)=O)C(C)(C)c2ccccc21,inactive,13.2%
Cc1ccc(C(C[N+](=O)[O-])n2nc(C)cc2C)cc1 (centres undefined),inactive,28.9%
COc1cccc(-c2cccc(NC(=O)C3CCN(Cc4ccc(CO)o4)CC3)c2)c1,inactive,-8.92%
CCCN(CC1CC1)C(=O)COC(=O)c1oc2ccc(OCC)cc2c1C,4.61 µM (active),2.78%
COc1ccc(-c2noc(-c3ccccc3C(=O)Nc3cccc(OC)c3)n2)cc1,inactive,2.43%
COc1ccc(C(=O)OCCc2sc[n+](CC(=O)c3ccccc3)c2C)cc1,inactive,15.7%
COc1ccc(C(=O)N(Cc2ccco2)Cc2cccs2)c(O)c1,inactive,11%
c1ccc(CN(Cc2ccco2)C(c2ccncc2)c2nnnn2C2CCCC2)cc1 (centres undefined),inactive,–
Cc1cc(C)c(S(=O)(=O)N(C)c2ccccc2)c(C)c1,inactive,-0.745%
CS(=O)(=O)N1CCC(C(=O)Nc2ccc(Cl)c(Cl)c2)CC1,inactive,-6.77%

# — PubChem BioAssay AID2685 (National Center for Advancing Translational Sciences (NCATS), 2010)
